Source: PubChem BioAssay (NCI)
The panel holds about 83,000 compounds, 20% with a hit somewhere; the sample as a whole holds those more often.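 For each line, cells grew in 96-well plates with the test compound present at a single concentration for 48 hours.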 The source made the active and inactive calls. Rule for the calls: active = growth percent below 10; inactive = the rest.

Key:
Experiment in all cases: NCI-60 one-dose screen, 48 h (100 = growth as untreated, 0 = no growth, -100 = all killed)
[1] = tested on: EKVX NSCLC; conditions: 10 µM unless noted
[2] = tested on: SN12C renal; conditions: 10 µM unless noted
[3] = tested on: UO-31 renal; conditions: 10 µM unless noted
[4] = tested on: TK-10 renal; conditions: 10 µM unless noted
[5] = tested on: ACHN renal; conditions: 10 µM unless noted
[6] = tested on: CAKI-1 renal; conditions: 10 µM unless noted
[7] = tested on: A498 renal; conditions: 10 µM unless noted
[8] = tested on: CCRF-CEM leukemia; conditions: 10 µM unless noted
[9] = tested on: SR leukemia; conditions: 10 µM unless noted
[10] = tested on: RPMI-8226 leukemia; conditions: 10 µM unless noted
[11] = tested on: OVCAR-8 ovarian; conditions: 10 µM unless noted
[12] = tested on: OVCAR-5 ovarian; conditions: 10 µM unless noted
[13] = tested on: OVCAR-4 ovarian; conditions: 10 µM unless noted
[14] = tested on: SK-OV-3 ovarian; conditions: 10 µM unless noted
[15] = tested on: IGROV1 ovarian; conditions: 10 µM unless noted
[16] = tested on: OVCAR-3 ovarian; conditions: 10 µM unless noted
[17] = tested on: NCI/ADR-RES ovarian; conditions: 10 µM unless noted
[18] = tested on: HS 578T breast; conditions: 10 µM
[19] = tested on: MOLT-4 leukemia; conditions: 10 µM unless noted

Measured: growth

CO[C@H]1C[C@@H]2CC[C@@H](C)[C@@](O)(O2)C(=O)C(=O)N2CCCC[C@H]2C(=O)O[C@H]([C@H](C)C[C@@H]2CC[C@@H](O)[C@H](OC)C2)CC(=O)[C@H](C)/C=C(\C)[C@@H](O)[C@@H](OC)C(=O)[C@H](C)C[C@H](C)\C=C/C=C/C=C/1C
inactive: [1] 35.8% | [2] 44.3% | [3] 20.7% | [4] 43.5% | [5] 39.5% | [6] 39.6% | [7] 13.8% | [8] 22.1% | [9] 11.5% | [10] 23.8% | [11] 38.7% | [12] 56.6% | [13] 22.9% | [14] 34.3% | [15] 13.8% | [16] 47.6% | [17] 49%

Cc1ccccc1N1C(c2ccccc2)=NNC12C=CC(=O)C=C2Cl (stereo not drawn)
inactive: [1] 111% | [2] 96.3% | [3] 88.8% | [4] 109% | [5] 100% | [6] 105% | [7] 109% | [8] 101% | [9] 90.6% | [10] 109% | [11] 96.7% | [12] 87.8% | [13] 117% | [14] 90.2% | [15] 100% | [16] 118% | [17] 98.7%

Cc1[nH]n(C(N)=S)c(=O)c1N=Nc1ccc(S(=O)(=O)Nc2ccncn2)cc1
inactive: [1] 120% | [2] 97.6% | [3] 84.6% | [4] 126% | [5] 106% | [6] 155% | [7] 87.4% | [9] 111% | [10] 47.2% | [11] 106% | [12] 111% | [13] 95.1% | [15] 67.3% | [16] 99% | [18] 86.2% | [17] 104%
active: [8] -34.3%

O=c1[nH]c(N2CCOCC2)nc2scc(-c3ccccc3)c12
inactive: [1] 53.3% | [2] 107% | [3] 83.1% | [4] 86.6% | [5] 99.3% | [7] 104% | [8] 101% | [19] 90.5% | [9] 102% | [10] 97.7% | [11] 96.2% | [12] 104% | [13] 101% | [14] 88% | [15] 101% | [16] 110% | [18] 102% | [17] 98.1%

COc1ccc2nc3cc(Cl)ccc3c(Nc3ccc(N(C)C)cc3)c2c1
active: [19] 0.475% | [9] 1.55%
inactive: [1] 92.9% | [2] 91.1% | [3] 84% | [4] 128% | [5] 100% | [7] 94.6% | [8] 57.5% | [10] 27.2% | [11] 90.5% | [12] 110% | [13] 88.7% | [14] 85.7% | [15] 97% | [16] 95.9% | [18] 109% | [17] 87.1%

COc1cc(-c2cc(-c3ccc(Nc4ccnc5cc(Cl)ccc45)cc3)nc(N3CCOCC3)n2)cc(OC)c1OC
inactive: [1] 30.9% | [3] 37.5% | [5] 16.7% | [7] 102% | [19] 19.6% | [12] 55.5% | [14] 98.6%
active: [2] -11.9% | [4] -75.9% | [8] -4.98% | [9] -10.7% | [10] -5.21% | [11] 9.73% | [13] -48.3% | [15] 1.69% | [16] -47.7% | [18] 3.06% | [17] 9.9%

CN(C)C/C=C/C(=O)Nc1cc2c(Nc3ccc(F)c(Cl)c3)ncnc2cc1O[C@H]1CCOC1
active: [1] 4.87% | [2] 3.6% | [4] -10.4% | [5] -84.9% | [6] 5.36% | [7] -40.4% | [8] 6.13% | [9] -15.8% | [10] -20.3% | [11] -2.55% | [14] -15.1% | [15] -27.1% | [16] -14% | [17] 5.68%
inactive: [3] 12.2% | [12] 17% | [13] 20.1%

COc1cc2ncnc(Nc3ccc(O)cc3)c2cc1OC
active: [4] 2.22% | [14] 5.29%
inactive: [1] 66.3% | [2] 62.2% | [3] 36.8% | [5] 31.1% | [6] 43.4% | [7] 81.3% | [8] 77.7% | [9] 27.1% | [10] 97.2% | [11] 70.7% | [12] 59.2% | [13] 88.1% | [15] 38.2% | [16] 87.4% | [17] 91.3%

CCCc1cc2cc(-n3nc(C)c4c3CC(C)(C)CC4=O)cc(NC3CCC(O)CC3)c2c(=O)[nH]1 (stereo not drawn)
active: [14] 6.8%
inactive: [1] 47.7% | [2] 41.4% | [3] 29.7% | [4] 40.8% | [5] 28.8% | [7] 64% | [8] 20.3% | [19] 14.7% | [9] 23.8% | [10] 15.2% | [11] 33% | [12] 50.5% | [13] 64.7% | [15] 36.9% | [16] 23.2% | [18] 47.4% | [17] 45.5%

COC(=O)C1CCc2sc3ncnc(Nc4cn[nH]c4C(=O)Nc4ccc(CN5CCN(C)CC5)cc4)c3c21 (stereo not drawn)
active: [1] 8.24% | [3] -15.3% | [4] 5.51% | [5] 4.58% | [7] -25.6% | [8] 1.79% | [19] -6.03% | [9] -25.7% | [10] 8.36% | [12] -2.74% | [14] 6.43% | [15] 4.94% | [18] -3.1%
inactive: [2] 12.7% | [11] 16.6% | [13] 23.5% | [16] 11.4% | [17] 54.4%

COc1ccc(-c2nocc2-c2cc(OC)c(OC)c(OC)c2)cc1
active: [16] -10.9% | [17] -19.5%
inactive: [1] 54.2% | [2] 50% | [3] 36.3% | [4] 67.3% | [5] 39.6% | [6] 31.2% | [8] 22.7% | [19] 20.4% | [9] 23.6% | [10] 30.7% | [11] 28.4% | [12] 51% | [13] 45.7% | [14] 22.5% | [15] 46.6% | [18] 27.4%

O=C(Nc1cn[nH]c1-c1nc2ccc(CN3CCOCC3)cc2[nH]1)NC1CC1
inactive: [1] 68.5% | [2] 17% | [4] 44% | [5] 36.1% | [8] 13.9% | [10] 108% | [11] 28.7% | [12] 22.5% | [13] 78.5% | [16] 11.7% | [17] 76.3%
active: [3] -22.1% | [7] -15.5% | [19] -5.45% | [9] -11.9% | [14] -5.97% | [15] 9.49%

C=CCCCC(=O)CCC(=O)OCC1O[C@@H](O[C@@H]2C(O)[C@@H](OC(C)=O)C(C)O[C@H]2O[C@H](CC=C)CCCCC)C(O)[C@@H](OC(=O)/C(C)=C/C)[C@@H]1OC(=O)/C=C/c1ccccc1 (stereo partly drawn)
active: [2] 3.86% | [9] -12.4% | [10] -1.27%
inactive: [1] 30.5% | [3] 24.5% | [4] 27% | [5] 23.4% | [7] 52.5% | [8] 29.2% | [19] 26.7% | [11] 42.1% | [12] 53.5% | [13] 42.4% | [14] 40.6% | [15] 35.1% | [16] 26% | [18] 35.9% | [17] 49.2%

COc1ccc(/C(C)=C(\c2ccc(Cl)cc2)c2ccc(OCCN3CCCCCC3)cc2)cc1
active: [9] 1.94%
inactive: [1] 56.7% | [2] 55.3% | [3] 46% | [4] 73.8% | [5] 67.3% | [6] 66.6% | [7] 78.4% | [8] 43.9% | [10] 51.2% | [11] 69.1% | [12] 74.3% | [13] 56.4% | [14] 55.7% | [15] 67.1% | [16] 58.2% | [17] 82.8%

CC(C)[C@@H](C)/C=C/[C@@H](C)[C@H]1CCC2=C3C=CC4=CC(=O)CC[C@]4(C)[C@H]3CC[C@@]21C
inactive: [1] 99.1% | [2] 101% | [3] 92% | [4] 87.8% | [5] 109% | [6] 93.9% | [8] 82.2% | [19] 85.5% | [9] 70.8% | [10] 66% | [11] 91.1% | [12] 105% | [13] 101% | [14] 105% | [15] 110% | [16] 116% | [18] 108% | [17] 101%

Cc1cc2c(-c3nc4ccccn4c3NC3CCCCC3)c(O)c(O)cc2c(O)c1-c1c(C)cc2c(-c3nc4ccccn4c3NC3CCCCC3)c(O)c(O)cc2c1O
inactive: [1] 27.1% | [2] 33% | [3] 35.3% | [4] 27.5% | [5] 18.8% | [7] 71.4% | [8] 23.5% | [19] 43.6% | [9] 25.8% | [10] 31.6% | [11] 34.4% | [12] 33.7% | [13] 27.4% | [14] 41.5% | [15] 36.2% | [16] 32.4% | [18] 21.9% | [17] 71.9%

CO[C@H](C(=O)N[C@@H](CCCCNC(=O)OCc1ccccc1)C(=O)OC(C)(C)C)[C@@H]1Cc2cc3cc(OC4CC(OC5CC(O)C(O)C(C)O5)C(O)C(C)O4)c(C)c(O)c3c(O)c2C(=O)[C@H]1OC1CC(OC2CC(OC3CC(C)(O)C(O)C(C)O3)C(O)C(C)O2)C(O)C(C)O1 (stereo partly drawn)
active: [1] -25.1% | [2] -7.42% | [4] -9.57% | [5] -2.61% | [7] -89.9% | [8] 3.09% | [9] 7.17% | [10] -5.01% | [12] -77.9% | [14] -52.7%
inactive: [3] 10.5% | [6] 22.6% | [11] 12.9% | [13] 43.1% | [15] 22.2% | [16] 24.8% | [17] 73.2%

NS(=O)(=O)c1ccc(CCN2C(=O)/C(=C\c3ccc(Cl)cc3)C=C2c2ccc3ccccc3c2)cc1
inactive: [1] 89.4% | [2] 94% | [3] 78.4% | [4] 95.5% | [5] 90% | [6] 82.4% | [8] 106% | [19] 86.3% | [9] 83.3% | [10] 89.6% | [11] 83.7% | [12] 89.5% | [13] 95.3% | [14] 84% | [15] 94.2% | [16] 104% | [18] 101% | [17] 95.3%

Cc1csc(-c2nnc(Nc3ccc(Oc4ncccc4-c4ccnc(N)n4)cc3)c3ccccc23)c1
inactive: [1] 64.8% | [2] 52.1% | [3] 32.4% | [4] 39.7% | [5] 38.8% | [6] 50.8% | [7] 56.1% | [8] 25.1% | [10] 51.8% | [11] 31% | [12] 51.5% | [13] 60.3% | [14] 53% | [15] 24.5% | [16] 56% | [17] 50%
active: [9] 3.4%
